Test results from the OligoGym collection.

Each sequence was assayed against DOCK1 (assay: pooled miR-30 sensor sort-seq; sequence = guide strand). Settings: shRNA.

Going from TTAGACTTTTTTCGTAACGTGT to TTCGACTTCATGATCCAGCTTG, the sensor-assay potency score (higher = more potent) rises from -0.535 to 0.58.

First: TTTCGTAACGTGTAACCTCGGT
Second: TTATACATCATCACTACACAGC
The sensor-assay potency score (higher = more potent) of the first is higher: 0.0583 for the first, -0.419 for the second.

Going from TTTCGTTCTCATACTGCTCGGC to TTCACATCGTTGACGATCGTTG, the sensor-assay potency score (higher = more potent) falls from 0.184 to -0.549.

TTTCACATCGTTGACGATCGTT was tested, and the sensor-assay potency score (higher = more potent) was -0.0463.

The sequences below were run against DOK4 in the same assay as above. Settings: shRNA.

Compared with TTCCCCAGCATCACACATCCGG, TCTAGCTCTGAGTCGCAGGTGA is higher in sensor-assay potency score (higher = more potent): -0.865 for the first, -0.0163 for the second.

Going from TTGCTGATCTCAGTCACCTTGG to TCTGAGTCGCAGGTGAAGGTAC, the sensor-assay potency score (higher = more potent) falls from -0.109 to -0.935.

Going from TTCTTCTCCATTTCCAGCAGGA to TAGCAGGATGAATCTGTTGAGG, the sensor-assay potency score (higher = more potent) falls from 0.267 to -1.03.

Compared with TTGAGGAGGTCTGTTTCCGAGC, TAGCTCTGAGTCGCAGGTGAAG is lower in sensor-assay potency score (higher = more potent): -1.09 for the first, -1.6 for the second.

Compared with TTTAGCAGGATGAATCTGTTGA, TTCTCCCAGACTGATGTCGTTG is lower in sensor-assay potency score (higher = more potent): 0.432 for the first, -1.27 for the second.

First: TAGTGTCTTGTACCACTCCTCT
Second: ATAGTGTCTTGTACCACTCCTC
The sensor-assay potency score (higher = more potent) of the first is lower: -0.903 for the first, -0.442 for the second.

What follows are sequences tested against DPEP3 in the same assay as above. Settings: shRNA.

First: TTGGTGGAACTCTCTGCCCATG
Second: ATTTCGCAGGTTAACATCCTGA
The sensor-assay potency score (higher = more potent) of the first is lower: -1.6 for the first, -0.609 for the second.

Going from ATTCTTGTAACGCTGTCTCAGG to ATGTGGTGTCTGAACTTGGTGG, the sensor-assay potency score (higher = more potent) falls from -0.648 to -0.807.

Compared with TTCCACTTGTCTGAAGACCCGC, TGAACTTGGTGGAACTCTCTGC is higher in sensor-assay potency score (higher = more potent): -0.394 for the first, 0.129 for the second.

Going from TCAACAAATTGTCACACACAGC to AAATTGTCACACACAGCTCTGG, the sensor-assay potency score (higher = more potent) rises from -1.21 to -0.275.

First: AAGCACATTCTTGTAACGCTGT
Second: TTGTCTGAAGACCCGCAGCAGG
The sensor-assay potency score (higher = more potent) of the first is higher: 0.352 for the first, -1.57 for the second.

First: TGAAGCTCTTCCTCGCTCCAGC
Second: TACATGTGGTGTCTGAACTTGG
The sensor-assay potency score (higher = more potent) of the first is lower: -0.659 for the first, -0.261 for the second.

TTTGAGAGCTGTTCAGACCTTC was tested, and the sensor-assay potency score (higher = more potent) was 0.484.

What follows are sequences tested against DPM2 in the same assay as above. Settings: shRNA.

Compared with TTGGTCTTCAGCATCACATAGG, TCCCACAAACAGGAGCAGCAGG is lower in sensor-assay potency score (higher = more potent): -0.278 for the first, -1.71 for the second.

First: TTCAGCATCACATAGGAGATGA
Second: ATGAACAGTCCCACAAACAGGA
The sensor-assay potency score (higher = more potent) of the first is lower: -0.473 for the first, -0.342 for the second.

First: TTGTGGATGACATGCTGACTGT
Second: TGAACAGTCCCACAAACAGGAG
The sensor-assay potency score (higher = more potent) of the first is higher: -1.33 for the first, -1.56 for the second.

Compared with TAGGTGAAGATGATCAGGCTAA, TACTTGTGGATGACATGCTGAC is lower in sensor-assay potency score (higher = more potent): 0.29 for the first, -0.0583 for the second.
